Shown are actives, neighbours in structure and some others; about 11% of the full set was active somewhere.
ALDH1A1 block – qHTS Assay for Inhibitors of Aldehyde Dehydrogenase 1 (ALDH1A1); Potency, µM (highest dose often 75.3 µM), for inactives: at the top dose activity, negative = inhibition, usual class: inhibitors; 220,000 tested, 7.3% active; Purified ALDH1A1, NADH fluorescence, propionaldehyde substrate;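 also: potency is read from the fitted curve at half-maximal effect; plate controls were no enzyme wells and a reference inhibitor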
Target sequence (P00352 whole entry, looked up): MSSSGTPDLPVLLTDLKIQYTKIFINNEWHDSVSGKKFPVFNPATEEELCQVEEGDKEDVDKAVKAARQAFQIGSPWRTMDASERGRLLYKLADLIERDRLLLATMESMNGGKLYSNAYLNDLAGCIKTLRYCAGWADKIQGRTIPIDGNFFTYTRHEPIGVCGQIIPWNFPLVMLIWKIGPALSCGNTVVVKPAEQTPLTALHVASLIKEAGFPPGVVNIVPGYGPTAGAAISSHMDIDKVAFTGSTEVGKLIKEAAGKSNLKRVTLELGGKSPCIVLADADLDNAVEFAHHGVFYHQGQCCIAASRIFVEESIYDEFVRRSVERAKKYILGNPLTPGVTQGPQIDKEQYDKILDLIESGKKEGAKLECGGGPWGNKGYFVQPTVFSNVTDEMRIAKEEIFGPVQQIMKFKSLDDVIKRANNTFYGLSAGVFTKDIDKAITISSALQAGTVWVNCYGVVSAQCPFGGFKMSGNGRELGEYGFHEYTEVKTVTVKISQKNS
HPGD inh – qHTS Assay for Inhibitors of HPGD (15-Hydroxyprostaglandin Dehydrogenase); purified HPGD, NADH fluorescence kinetic, PGE2 substrate; Potency, µM, for inactives: at the top dose activity change, negative = inhibition, usual class: inhibitors; 150,000 tested, 4.3% active; AID 894, 2007; also: potency is read from the fitted curve at half-maximal effect
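NADH formation kinetics: reaction with 30 uM PGE2 and 1 mM NAD+ (final), 20 nM enzyme, Tris-HCl pH 8 with Tween 20, after 15 min compound preincubation at room temperature. Fluorescence change, last versus first of five reads.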
PNC inhibitor – High Content Assay for Compounds that inhibit the Assembly of the Perinucleolar Compartment; PC3M PTB-GFP, PNC prevalence imaging, 16 h; hits give low values; activity change (PNC), negative = inhibition, % at 10 µM; 140,000 tested, 3.1% active; AID 2417, 2010;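 active = readout at or below -70, meaning at least 70% loss of cells showing the perinucleolar compartment, a nuclear body marking cancer cells; inconclusive = readout between -30 and a set limit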;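 also: plate controls were DMSO wells for no effect and camptothecin positive control wells for full effect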
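Compounds are pinned in duplicate onto adhered PC3M cells stably expressing GFP-tagged PTB and incubated 16 h at 37 C. Cells are then fixed, nuclei stained with Hoechst, and PNC-positive cells counted.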
The depositor's hits bear a star; ? = inconclusive; / = no result shown; [ ] = another dose, or the depositor's remark. Unless noted, calls follow the shape of the dose curve; as a rule, active = well fitted inhibition curve with a large enough effect (not every such curve was filed as active); inconclusive = small, poorly fitted or top-dose-only effect, or another doubt; inactive = no such curve, though single readings can be large or run the other way. Unless noted, % is scaled to controls: 0 for no effect and ±100 for the full control effect.

SMILES	ALDH1A1 block	HPGD inh	PNC inhibitor
O=C1C=C(NCCN2CCOCC2)C(=O)c2cnccc21	-8%	-16%	-82*
Cc1cc2ccccc2n1CCNC(=O)Cc1cccc2ccccc12	?	-29%	-108*
N#CC1=C(N)Oc2cc(O)ccc2C1c1cccs1 (configuration not stated)	?	-11%	-106*
COCCN(CC(=O)NCc1ccc2c(c1)OCO2)C(=O)CCC(=O)Nc1nccs1	6%	-10%	-100*
COCCn1c(=O)c(-c2cc(F)cc(F)c2)nc2cnc(N(C)C)nc21	2%	/	/
CCCCCCC1CC(CC(=O)Nc2ccc([N+](=O)[O-])cc2)C(=O)O1 (configuration not stated)	14%	-3%	-104*
O=C(Nc1ccc([N+](=O)[O-])cn1)c1ccc(Br)o1	-2%	-7%	?
COCC(C)NC(=O)Cc1ccc(Cl)cc1 (configuration not stated)	0%	/	/
COCC(C)NC(=O)C(C)Oc1ccccc1 (configuration not stated)	5%	-10%	20
O=C(CCC1CCCCC1)NCc1ccccn1	4%	32µM*	?
O=C(NCc1ccncc1)C(=O)N/N=C/c1cccnc1	7%	/	/
Cc1cc(Br)cn2cc(C(=O)O)nc12	-5%	/	/
CN1C(=O)CS/C1=N\NC(=O)COc1cccc2cccnc12	-3%	/	/
CCOC(=O)C1=C(C)NC(C)=C(C(=O)OCC)C1c1ccc(C)o1	7%	/	/
CCCCOc1ccc(C(=O)N2CC(C)OC(C)C2)cc1 (configuration not stated)	0.079µM*	?	?
CC(CC1C(C#N)=C(N)SC(N)=C1C#N)c1ccccc1 (configuration not stated)	10µM*	14µM*	16
N#CC(C#N)=C(N)/C(C#N)=C/c1ccc2[nH]ccc2c1	13µM*	/	/
O=C(O)CCC(=O)C(=O)O	5%[13.5 µM]	-16%	/
CN1CC2([N+](=O)[O-])CC=C(Oc3ccccc3)C([N+](=O)[O-])(C1)C2 (configuration not stated)	2.8µM*	-14%	-20
COc1ccc([N+](=O)[O-])cc1N(CC(=O)N1CCOCC1)S(C)(=O)=O	4%	/	/
Cc1cc2oc(=O)cc(CN3CCOCC3)c2cc1C	1%	-1%	?
N#Cc1nc(COc2ccccc2Cl)oc1N1CCCC1	-8%	/	/
O=C(CNC(=O)c1ccco1)OCc1ccc(Cl)cc1	?	-12%	-81*
O=C(Nc1cccc(-c2nc3cccnc3s2)c1)C1c2ccccc2Oc2ccccc21	?	?	-119*
Nc1nc2nc3c(nc2c(=O)[nH]1)CN(c1ccc(C(=O)O)cc1)C3=O	9%[13.5 µM]	-1%	/
SMILES	ALDH1A1 block	HPGD inh	PNC inhibitor
CC1=CC(C)(C)N(C(=O)CNC2CCCCC2)c2cc(C)ccc21	-12%	/	/
N#CC1=C(N)OC2=C(C(=O)CCC2)C1c1cccs1 (configuration not stated)	-2%	/	/
Cc1cc(NS(=O)(=O)c2ccc(NC(=O)CN3C(=O)c4ccccc4C3=O)cc2)nc(C)n1	9%	-7%	1
CCOC(=O)c1ccc(CC(=O)c2ccc(O)c(O)c2O)o1	10µM*	/	/
CN(C)c1cccc(NC2=CC(=[N+]3CCOCC3)CC(C)(C)C2)c1	28µM*	?	?
OCC1(CO)COC(c2ccccc2)=N1	3%	/	/
COc1ccc(N(CC(=O)NCC(C)C)S(=O)(=O)c2ccccc2)cc1	9%	/	/
OCCCn1c(-c2ccccc2)nc(=S)c2c1CCCC2	2%	-18%	2
CC(C)(C)c1ccc(OCCOc2ccc(C(C)(C)C)cc2NC=O)c(NC=O)c1	-9%	/	/
COc1ccc(OC(=O)c2cnc3n(c2=O)CCS3)cc1	4%	/	/
Cc1ccc(N(CCCCN2C(=O)c3ccccc3C2=O)C(=O)c2ccc(Cl)s2)cc1	4%	-8%	-3
CCOc1ccc(C(=O)N2CCN(Cc3ccccc3)CC2)cc1	-11%	-18%	18
O=C1OCCC1Sc1nnnn1-c1ccccc1 (configuration not stated)	?	-12%	44
CN(C)c1nnnn1-c1ccc(OC(F)(F)F)cc1	10%	/	/
CCOc1ccc(C2c3c(oc4cc(C)c(C)cc4c3=O)C(=O)N2CCCN(C)C)cc1OC (configuration not stated)	?	-19%	?
CCC(=O)Nc1ccc(C(=O)NCc2ccccn2)cc1	5%	/	/
Cc1c(NC(=O)Cn2ccc([N+](=O)[O-])n2)c(=O)n(-c2ccccc2)n1C	10%	-11%	78
Cc1cc(Cl)c(S(=O)(=O)N/N=C/c2ccc3c(c2)OCO3)c(Cl)c1	11µM*	-20%	60
O=[N+]([O-])c1cc(-c2nnc(N3CCOCC3)c3ccccc23)ccc1N1CCOCC1	10µM*	/	/
CCOC(=O)CNc1c(-c2ccccc2)nc2ccc(Cl)cn12	?	?	66
COc1ccc(-c2nc(C)sc2C)cc1	?	28µM*	15
Cc1c(Cl)cnc(NC(=O)COC(=O)C(NC(=O)c2ccco2)C(C)C)c1Cl (configuration not stated)	11µM*	-8%	4
O=Cc1ccc(Oc2cc(-c3ccccc3)nc(-c3ccccc3)n2)cc1	22µM*	-7%	3
CC(=O)c1ccc(NC(=O)c2ccc(S(=O)(=O)N3CCCC3)cc2)cc1	?	-14%	35
CCOc1ccc(N(CC(=O)Nc2cccnc2)S(C)(=O)=O)cc1	0%	/	/
SMILES	ALDH1A1 block	HPGD inh	PNC inhibitor
CC1=CC(C)C(/C=N/n2cnnc2)C(C)C1 (configuration not stated)	6%	-8%	-3
Cc1cccc(NC(=O)c2ccc(S(=O)(=O)N3CCOCC3)cc2)n1	5%	/	/
COc1ccccc1-n1cnnc1SC(C)C(=O)Nc1cccc([N+](=O)[O-])c1 (configuration not stated)	?	-6%	3
COC(=O)Nc1ccc(Oc2ccccc2)cc1	0%	?	-93*
CC(=O)Oc1c(C)cc(Cl)cc1C(=O)Nc1ccc([N+](=O)[O-])cc1Cl	14%	-3%	-12
CN1CCN(S(=O)(=O)c2cc([N+](=O)[O-])ccc2N2CCCCCC2)CC1	?	-10%	17
CC(=O)OCC1OC(C#Cc2ccc(C(C)(C)C)cc2)C=CC1OC(C)=O (configuration not stated)	-12%[13.5 µM]	/	/
CCCOc1ccc(-c2nn(-c3ccccc3)cc2/C=C2\SC(N)=NC2=O)cc1	12%	?	-8
C/C(CC(=O)NCc1ccco1)=N\NC(=O)Cc1ccc(-c2ccccc2)cc1	-3%	-9%	-7
c1cc(-c2nnc3sc(C4CCCCC4)nn23)ccn1	3%	-12%	?
Cc1cc(-c2ccccc2)n(-c2cc(N/N=C/c3ccccc3O)ncn2)n1	9%	-12%	-91*
CCOC(=O)c1[nH]c2ccccc2c1NC(=O)CCN1CC(C)OC(C)C1 (configuration not stated)	-3%	-15%	25
COc1cc(C2NC(=S)NC(O)(C(F)(F)F)C2C(=O)c2cccs2)cc(OC)c1O (configuration not stated)	-6%	-4%	?
